Data on twelve molecules can be found in PubChem BioAssay.

Active and inactive are the calls of the source. Unless noted, the rule behind the calls is not given here.

Assay [1] can be described thus: HepG2 liver cancer cell viability effects, profiling panel, resazurin fluorescence, 24 h, PK04 Diversity Set (AID 1172). Note: test concentration not given here. To be noted: higher = more signal.
Assay [2] can be described thus: basal S. cerevisiae growth modulation, no modifier, primary screen, OD600, strain BY4716, 24 h, basal condition (AID 1173). To be noted: OD600, 24 h, higher = more signal, called active from +8 up or from −8 down.
A short description of assay [3]: MM1S myeloma cell viability, profiling panel, resazurin fluorescence, basal, 24 h, PK04 Diversity Set (AID 1174).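 Note: MM1S multiple myeloma cell line; test concentration not given here.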 Conditions: higher = more signal, called active from +8 up or from −8 down.
Assay [4] addresses Dihydroorotate dehydrogenase (quinone), mitochondrial (Plasmodium falciparum (isolate 3D7)) (UniProt Q08210). In words: PfDHODH enzyme inhibitors, primary screen, biochemical, C-terminal His tag, absorbance 600 nm (AID 1175).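 Note: recombinant parasite enzyme with a five histidine tag at its C terminus; test concentration not given here.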 Conditions: DCIP absorbance 600 nm, higher = more signal, called active from +8 up or from −8 down.
Assay [5] can be described thus: P. aeruginosa biofilm formation inhibitors, primary screen, strain PAO1, LB-PBS medium, absorbance 600 nm (AID 1176). Note: test concentration not given here. To be noted: P. aeruginosa PAO1 growth/biofilm, A600, 12 h; higher = more signal.
Assay [6] in a line: S. cerevisiae RM11-1a growth modifiers, primary screen, strain RM11-1a, OD600, basal, 24 h (AID 1177).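 Note: cultures grown under basal conditions with no added stressor; test concentration not given here.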 Conditions: OD600, 24 h, higher = more signal, called active from +8 up or from −8 down.
Assay [7] in a line: E. coli acrAB mutant growth effects, primary screen, E. coli filamentation inducers, strain DRC39, OD650, 24 h (AID 1178).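 Note: growth measured as culture turbidity by optical density at 650 nm; test concentration not given here.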 To be noted: higher = more signal, called active from +8 up or from −8 down.
A short description of assay [8]: E. coli acrAB mutant growth effects, primary screen, E. coli filamentation inducers, strain DRC39, OD650, 48 h (AID 1179).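 Note: screen aims at cell division blockers that make cells filament.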 Conditions: E. coli DRC39 delta-acrAB growth, higher = more signal, called active from +8 up or from −8 down.
Assay [9] in a line: RPMI8226 myeloma cell viability, profiling panel, resazurin fluorescence, basal, 24 h, PK04 Diversity Set (AID 1180).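 Note: RPMI8826 multiple myeloma cell line at 5000 cells per well; test concentration not given here.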 Conditions: higher = more signal.
Assay [10] addresses E3 ubiquitin-protein ligase XIAP (Homo sapiens) (UniProt P98170). In words: XIAP binders, primary screen, biophysical, small-molecule microarray, fluorescence 635 nm (AID 1181).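 Note: score merges 667 nm emission and signal to noise over triplicate slides.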 Conditions: small-molecule microarray binding, higher = more signal.

Chain of E3 ubiquitin-protein ligase XIAP (Homo sapiens) (P98170 whole entry, looked up): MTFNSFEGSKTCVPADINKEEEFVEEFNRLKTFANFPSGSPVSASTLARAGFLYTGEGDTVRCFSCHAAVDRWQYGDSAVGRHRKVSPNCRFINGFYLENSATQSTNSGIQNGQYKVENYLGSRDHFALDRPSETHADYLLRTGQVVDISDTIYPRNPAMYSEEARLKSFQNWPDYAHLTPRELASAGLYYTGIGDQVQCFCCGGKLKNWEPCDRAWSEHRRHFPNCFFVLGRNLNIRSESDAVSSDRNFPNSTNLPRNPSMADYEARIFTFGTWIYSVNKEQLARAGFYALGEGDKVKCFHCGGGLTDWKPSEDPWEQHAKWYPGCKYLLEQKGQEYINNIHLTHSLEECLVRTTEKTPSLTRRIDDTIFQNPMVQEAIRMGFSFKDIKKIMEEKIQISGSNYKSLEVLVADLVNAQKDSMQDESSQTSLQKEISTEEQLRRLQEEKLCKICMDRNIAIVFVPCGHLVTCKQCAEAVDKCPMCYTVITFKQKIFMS
Chain of Dihydroorotate dehydrogenase (quinone), mitochondrial (Plasmodium falciparum (isolate 3D7)) (Q08210 whole entry, looked up): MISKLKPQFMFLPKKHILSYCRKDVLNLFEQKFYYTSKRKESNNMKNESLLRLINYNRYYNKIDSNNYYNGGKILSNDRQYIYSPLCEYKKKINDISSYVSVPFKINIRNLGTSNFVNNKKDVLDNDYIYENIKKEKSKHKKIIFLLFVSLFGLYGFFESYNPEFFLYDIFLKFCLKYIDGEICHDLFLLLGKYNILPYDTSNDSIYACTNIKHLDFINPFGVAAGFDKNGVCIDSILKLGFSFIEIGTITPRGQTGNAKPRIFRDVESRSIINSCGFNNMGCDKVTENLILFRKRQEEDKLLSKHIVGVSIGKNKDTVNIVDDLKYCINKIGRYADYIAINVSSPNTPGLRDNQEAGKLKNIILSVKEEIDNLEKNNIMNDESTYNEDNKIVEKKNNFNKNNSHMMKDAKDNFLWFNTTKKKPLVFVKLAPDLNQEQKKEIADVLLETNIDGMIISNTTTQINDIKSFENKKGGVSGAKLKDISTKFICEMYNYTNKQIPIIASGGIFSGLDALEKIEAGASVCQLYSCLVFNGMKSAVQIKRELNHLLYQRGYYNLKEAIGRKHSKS

In the case of `C=C(C(=O)CC[C@H](OC(=O)c1cccnc1)c1ccc(OCCO)cc1)C(C)C`, the z-score is -0.688 in [1]; -0.303 (inactive) in assay [2]; -2.35 (inactive) in assay [3]; 0.273 (inactive) in [5]; 0.899 (inactive) in assay [6]; -0.97 (inactive) in assay [7]. In addition, the z-score in [8] was -0.899 (inactive); in assay [9], -2.53. The composite z-score in assay [4] is 0.349 (inactive); in [10], 0.158.

Turning to `COCCOC(=O)N1C(=O)[C@@]2(c3cc(C#CC4(O)CCCCCC4)ccc31)[C@H](C(=O)N1CCc3cc(OC)c(OC)cc3C1)[C@H]1C(=O)O[C@H](c3ccccc3)[C@H](c3ccccc3)N1[C@@H]2c1ccccc1OCCO`, the z-score is 0.032 in assay [1]; 1.96 (inactive) in [2]; 0.162 (inactive) in assay [3]; 1.01 (inactive) in assay [5]; 2.98 (inactive) in assay [6]; -0.0554 (inactive) in assay [7]. Besides, the values for the z-score in assay [8] and in assay [9] were 0.585 (inactive) and 0.793, respectively. Further, the composite z-score in assay [4] was 0.666 (inactive); in assay [10] it was 0.0297.

Take `Cc1ccc(N2C(=O)c3ccccc3[C@](C)(C(=O)NC(C)C)[C@@H]2c2ccc(CO)cc2)nc1`: the z-score in assay [1] was -0.591; in [2], 0.201 (inactive); in [3] it was 0.761 (inactive); in assay [5], 0.599 (inactive); in [6], -0.243 (inactive); in assay [7], 0.381 (inactive). Further, the z-score in [8] is -0.111 (inactive); in assay [9] it was 0.818. The values for the composite z-score in assay [4] and in [10] were -3.7 (inactive) and -0.272, respectively.

As for `O=C1OCC=C[C@H]2OC34C=CCN(CCN5CCOCC5)C(=O)[C@H]3N(CCCCCO)C(=O)[C@@H]4[C@@H]12` (stereo not given in full), the z-score in [1] is -0.267; in assay [2], -0.654 (inactive); in assay [3] it was -1.12 (inactive); in [5], -0.525 (inactive); in assay [6], 0.105 (inactive); in [7] it was -1.18 (inactive). For the same molecule, the z-score is -1.37 (inactive) in [8] and -0.82 in [9]. In addition, the composite z-score in [4] is 0.31 (inactive); in assay [10], 0.11.

Regarding `CCN(CC)c1ccc(N2CC=CC34O[C@@H]5/C=C\CCCOC(=O)C5[C@H]3C(=O)N(CCCCCCO)[C@@H]4C2=O)cc1` (stereo not given in full), the z-score was -0.574 in [1]; -1.14 (inactive) in assay [2]; 0.93 (inactive) in assay [3]; -0.869 (inactive) in assay [5]; -1.78 (inactive) in [6]; 0.318 (inactive) in assay [7]. Besides, the z-score was 0.901 (inactive) in [8] and 0.79 in assay [9]. Moreover, the composite z-score in assay [4] is -2.09 (inactive); in [10], -0.083.

As to `CC(C)C(CO)N1C(=O)[C@@H]2[C@H]3C(=O)OCC=C[C@H]3OC23C=CCN(Cn2nnc4ccccc42)C(=O)[C@@H]13` (stereo not given in full), the z-score was 0.288 in assay [1]; 0.959 (inactive) in assay [2]; -0.281 (inactive) in assay [3]; 0.894 (inactive) in [5]; 0.68 (inactive) in assay [6]; -0.497 (inactive) in assay [7]. Moreover, the z-score in assay [8] was -0.708 (inactive); in assay [9], -0.0558. In addition, the composite z-score in [4] was 0.237 (inactive); in assay [10], 0.175.

On to `CCCC=C(CCC)[C@@H](NC(=O)Cc1ccccc1)c1ccc(C(=O)OC)cc1`, for which the z-score in assay [1] is -0.704; in [2], 0.951 (inactive); in assay [3] it was -1.14 (inactive); in assay [5], 0.964 (inactive); in assay [6], 1.49 (inactive); in assay [7] it was 0.276 (inactive). Further, the z-score in assay [8] is 0.543 (inactive); in assay [9], -0.702. Besides, the composite z-score was -0.831 (inactive) in assay [4] and 0.11 in [10].

For `Cc1cc(C)c(C(O)C2C=CC3C(=O)N(c4ccccc4)C(=O)C3N2Nc2ccc([N+](=O)[O-])cc2)c(C)c1` (stereo not given), the z-score is -0.221 in assay [1]; 0.414 (inactive) in [2]; -0.237 (inactive) in assay [3]; 1.64 (inactive) in assay [5]; 0.258 (inactive) in [6]; -0.777 (inactive) in assay [7]. Besides, the z-score in assay [8] is -0.624 (inactive); in [9] it was 0.0375. Moreover, the composite z-score is -0.212 (inactive) in assay [4] and 0.0827 in [10].

Take `CO[C@H]1O[C@H](CO)[C@@H](OC(=O)Nc2cccc(F)c2)[C@H](OC(=O)Nc2ccc3c(c2)OCO3)[C@H]1OC(=O)Nc1ccc2c(c1)OCO2`: the z-score in assay [1] was -0.252; in assay [2], 1.55 (inactive); in assay [3], -1.53 (inactive); in assay [5], 1.38 (inactive); in assay [6], 1.48 (inactive); in [7] it was 1.49 (inactive). Moreover, the z-score in [8] is 0.378 (inactive); in assay [9], -1.89. Moreover, the composite z-score in assay [4] is -0.222 (inactive); in assay [10] it was 0.652.

Turning to `O=C(O)[C@]1(CCS(=O)(=O)c2ccccc2)N=C(c2ccc(OCCCO)cc2)O[C@@H]1c1ccccc1`, the z-score is 0.93 in assay [1]; -0.334 (inactive) in assay [2]; 0.716 (inactive) in assay [3]; -1.3 (inactive) in [5]; -0.707 (inactive) in assay [6]; 1.92 (inactive) in assay [7]. Besides, the z-score in assay [8] was 0.815 (inactive); in [9], 0.314. Moreover, the composite z-score in [4] was -0.295 (inactive); in [10] it was -0.0988.

As to `CCOC(=O)C1=CC[C@@H](c2cccc(Br)c2)N(S(=O)(=O)c2ccc(C)cc2)[C@H]1c1ccc([N+](=O)[O-])cc1`, the z-score in [1] was 0.157; in [2], 0.25 (inactive); in assay [3], -0.343 (inactive); in [5], 0.449 (inactive); in assay [6], -0.403 (inactive); in [7] it was -0.837 (inactive). In addition, the results for the z-score in assay [8] and in [9] were -0.0589 (inactive) and -1.14, respectively. The composite z-score was -1.26 (inactive) in [4] and -0.27 in assay [10].

In the case of `C=C(COC)C(=O)CC[C@H](OC(=O)c1ccccc1-c1ccccc1C(=O)O)c1ccc(CO)o1`, the z-score in [1] is -0.45; in [2] it was 0.624 (inactive); in assay [3], -0.176 (inactive); in assay [5], 1.85 (inactive); in assay [6], 0.89 (inactive); in assay [7] it was -0.573 (inactive). Moreover, the z-score in [8] is -0.399 (inactive); in [9], -0.178. Moreover, the composite z-score is -1.39 (inactive) in assay [4] and 0.0402 in assay [10].
